From PubChem BioAssay (Tox21)
Where “and” joins values, the source holds several entries; their conditions need not be identical. Equal values may be shown once. Records with an inconclusive call do not appear. Calls of active or inactive are those of the source. Unless noted, calls follow the shape of the dose curve; as a rule, active = well fitted curve in the direction sought with a large enough effect in the repeat runs; inconclusive = weak or mixed curves; inactive = no such curve, though single readings can be large; an effect the other way counts as inactive or inconclusive.

Columns and labels:
[1] = qHTS assay to identify small molecule antagonists of the retinoid acid receptor (RAR) signaling pathway - cell viability counter screen (AID 1159551); also: nearly all actives have a fitted effect of over 35% in size; also: potency is read from the fitted curve at half-maximal effect
Summary of the method: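 C3RL4 RARE-luciferase cells, 1,000/well, incubated overnight, then dosed with compound plus 1 uM retinol (final). After 6 hr at 37 C, viability read by CellTiter-Glo ATP luminescence following 30 min at room temperature.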

[2] = qHTS assay to identify small molecule agonists of the retinoic acid receptor (RAR) signaling pathway (AID 1159553)
Summary of the method: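 C3RL4 RARE-luciferase cells were seeded at 1,000/well and grown overnight at 37 C, then exposed to compounds for 6 hr at 37 C, 5% CO2. Luciferase reagent was added and luminescence was read after 30 min at room temperature.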

[3] = qHTS assay to identify small molecule antagonists of the estrogen related receptor (ERR) signaling pathway from Tox21 library - cell viability counter screen (AID 1224834); also: nearly all actives have a fitted effect of over 30% in size; also: potency is read from the fitted curve at half-maximal effect
Summary of the method: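 ERR reporter cells, 2,000 per well, rested 6 h, then exposed to compound in DMSO for 17.5 hours at 37 C. Viability read as fluorescence after 30 min with CellTiter-Fluor.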

[4] = biological target: Luciferin 4-monooxygenase (Photinus pyralis) (UniProt P08659); assay: qHTS assay to identify small molecule inhibitors of firefly luciferase (AID 1224835); also: nearly all actives have a fitted effect of over 25% in size; also: potency is read from the fitted curve at half-maximal effect
Chain of Luciferin 4-monooxygenase (Photinus pyralis) (P08659 whole entry, looked up): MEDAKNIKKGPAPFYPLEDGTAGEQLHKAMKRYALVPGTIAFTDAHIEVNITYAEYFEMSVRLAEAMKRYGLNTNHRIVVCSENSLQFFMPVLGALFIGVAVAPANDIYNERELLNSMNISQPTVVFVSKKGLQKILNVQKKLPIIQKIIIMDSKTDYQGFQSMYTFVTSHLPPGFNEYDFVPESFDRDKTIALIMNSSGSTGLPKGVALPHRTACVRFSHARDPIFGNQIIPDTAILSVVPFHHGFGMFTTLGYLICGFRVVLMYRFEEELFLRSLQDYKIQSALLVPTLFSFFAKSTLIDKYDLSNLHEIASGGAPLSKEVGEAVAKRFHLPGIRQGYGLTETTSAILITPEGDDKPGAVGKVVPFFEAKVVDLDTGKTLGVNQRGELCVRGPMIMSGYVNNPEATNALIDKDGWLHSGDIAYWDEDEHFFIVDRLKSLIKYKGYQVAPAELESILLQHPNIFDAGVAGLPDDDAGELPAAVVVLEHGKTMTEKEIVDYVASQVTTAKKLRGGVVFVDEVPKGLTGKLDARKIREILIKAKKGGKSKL
Summary of the method: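 Biochemical qHTS: compounds run as interplate titrations against purified firefly enzyme, with D-luciferin and ATP each at its KM concentration. Light output recorded by CCD imaging.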

[5] = qHTS assay to identify small molecule agonists of the constitutive androstane receptor (CAR) signaling pathway - cell viability counter screen (AID 1224836); also: nearly all actives have a fitted effect of over 45% in size; also: potency is read from the fitted curve at half-maximal effect
Summary of the method: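 HepG2 cells stably carrying hCAR and a CYP2B6-2.2kb reporter; 15-concentration compounds plus PK11195 (final 0.75 uM), 23 hr at 37 C/5% CO2. Viability read by CellTiter-Fluor fluorescence.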

[6] = qHTS assay to identify small molecule antagonists of the constitutive androstane receptor (CAR) signaling pathway - cell viability counter screen (AID 1224837); also: nearly all actives have a fitted effect of over 45% in size; also: potency is read from the fitted curve at half-maximal effect
Summary of the method: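 HepG2 cells stably carrying hCAR and CYP2B6-2.2kb reporter, stimulated with 50 nM CITCO and compounds at 15 concentrations for 23 h at 37 C. Viability measured by CellTiter-Fluor fluorescence.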

[7] = biological target: Nuclear receptor subfamily 1 group I member 3 (Homo sapiens) (UniProt Q14994); assay: qHTS assay to identify small molecule antagonists of the constitutive androstane receptor (CAR) signaling pathway (AID 1224838); also: nearly all actives have a fitted effect of over 40% in size; also: potency is read from the fitted curve at half-maximal effect
Chain of Nuclear receptor subfamily 1 group I member 3 (Homo sapiens) (Q14994 whole entry, looked up): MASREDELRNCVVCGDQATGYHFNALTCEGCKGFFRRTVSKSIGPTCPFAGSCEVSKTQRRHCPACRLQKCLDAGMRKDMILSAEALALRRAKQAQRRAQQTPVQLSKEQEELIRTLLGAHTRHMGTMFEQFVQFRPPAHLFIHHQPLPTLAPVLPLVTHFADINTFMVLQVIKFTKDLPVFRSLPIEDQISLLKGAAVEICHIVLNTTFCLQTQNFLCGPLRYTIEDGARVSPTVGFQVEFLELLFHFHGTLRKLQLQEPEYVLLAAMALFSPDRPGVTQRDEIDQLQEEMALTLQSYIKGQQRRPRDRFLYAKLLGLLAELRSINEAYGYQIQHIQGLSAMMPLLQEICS
Summary of the method: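 HepG2 cells stably carrying hCAR and a CYP2B6-2.2kb luciferase reporter, seeded 4 hrs before compound (15 concentrations). Stimulated with 50 nM CITCO for 24 hr at 37 C. ONE-Glo luminescence read after 30 min at room temperature.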

[8] = qHTS assay to identify small molecule antagonists of the estrogen related receptor signaling pathway with the pleiotropic PPARgamma coactivator (PGC) from Tox21 10K library (AID 1224841; call rule not given here; also: actives are mostly falling curves and most rising ones were filed inactive; nearly all actives have a fitted effect of over 50% in size; also: potency is read from the fitted curve at half-maximal effect)
Summary of the method: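 PGC/ERR cell line, 2,000 cells/well, pre-incubated 6 hours at 37 C, then exposed to compounds for 18 hours at 37 C; luciferase read with One-Glo luminescence after 30 min at room temperature.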

[9] = qHTS assay to identify small molecule agonists of the estrogen related receptor signaling pathway with the pleiotropic PPARgamma coactivator (PGC) from Tox21 10K library (AID 1224842); also: nearly all actives have a fitted effect of over 15% in size
Summary of the method: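 PGC/ERR reporter cell line, 2,000 cells per well, incubated 6 h at 37 C before 23 nL compound in DMSO was added. After 18 h at 37 C, One-Glo luminescence read following 30 min at room temperature.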

[10] = biological target: Nuclear receptor subfamily 1 group I member 3 (Homo sapiens) (UniProt Q14994); assay: qHTS assay to identify small molecule agonists of the constitutive androstane receptor (CAR) signaling pathway (AID 1224839); also: nearly all actives have a fitted effect of over 15% in size; also: potency is read from the fitted curve at half-maximal effect
Summary of the method: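 HepG2 cells stably co-transfected with hCAR and a CYP2B6-2.2kb luciferase reporter; compounds at 15 concentrations with 0.75 uM PK11195 present. After 24 hr at 37 C, luciferase read by ONE-Glo luminescence.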

[11] = biological target: Thyrotropin receptor (Homo sapiens) (UniProt P16473); assay: qHTS assay to identify small molecule agonists of the thyroid stimulating hormone receptor (TSHR) signaling pathway (AID 1224843; calls by dose curve; also: nearly all actives have a fitted effect of over 45% in size; also: potency is read from the fitted curve at half-maximal effect)
Chain of Thyrotropin receptor (Homo sapiens) (P16473 whole entry, looked up): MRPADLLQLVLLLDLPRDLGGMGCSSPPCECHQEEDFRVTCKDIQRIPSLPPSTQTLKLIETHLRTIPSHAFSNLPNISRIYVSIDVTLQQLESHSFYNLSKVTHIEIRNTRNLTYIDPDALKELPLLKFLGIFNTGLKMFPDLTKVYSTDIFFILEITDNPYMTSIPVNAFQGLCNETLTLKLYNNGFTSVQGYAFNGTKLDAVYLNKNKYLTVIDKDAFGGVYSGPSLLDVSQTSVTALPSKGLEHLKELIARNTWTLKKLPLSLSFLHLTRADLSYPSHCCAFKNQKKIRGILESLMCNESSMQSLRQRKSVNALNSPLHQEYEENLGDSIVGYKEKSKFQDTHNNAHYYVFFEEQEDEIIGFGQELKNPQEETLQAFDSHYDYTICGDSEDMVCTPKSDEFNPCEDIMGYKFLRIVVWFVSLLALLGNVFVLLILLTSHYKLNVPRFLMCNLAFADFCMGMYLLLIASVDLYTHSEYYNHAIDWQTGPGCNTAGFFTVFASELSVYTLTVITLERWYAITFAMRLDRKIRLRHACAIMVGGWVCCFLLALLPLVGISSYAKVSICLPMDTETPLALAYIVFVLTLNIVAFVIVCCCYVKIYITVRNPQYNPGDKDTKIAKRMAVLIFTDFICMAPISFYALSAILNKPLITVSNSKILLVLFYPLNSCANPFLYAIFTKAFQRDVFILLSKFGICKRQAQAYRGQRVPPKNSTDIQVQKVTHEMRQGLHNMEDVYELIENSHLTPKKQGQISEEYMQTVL
Summary of the method: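 Steps: seed 800 TSHR-HEK293 cells per well; add test compound and hold 30 min at ambient temperature; dispense cAMP-d2 then anti-cAMP cryptate; incubate 1 h at ambient; measure fluorescence intensity.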

[12] = qHTS assay to identify small molecule antagonists of the retinoic acid receptor (RAR) signaling pathway (AID 1159552; also: nearly all actives have a fitted effect of over 50% in size; also: potency is read from the fitted curve at half-maximal effect)
Summary of the method: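 Retinol signaling pathway inhibitors screened in C3RL4 RARE-luciferase reporter cells seeded overnight at 37 C, then compounds added with 1 uM (final) retinol as pathway substrate. After 6 hr at 37 C, luciferase luminescence read after 30 min at room temperature.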

[13] = qHTS assay to identify small molecule antagonists of the estrogen related receptor signaling pathway with the pleiotropic PPARgamma coactivator (PGC) from Tox21 10K library - cell viability counter screen (AID 1224840; active = well fitted cell-killing curve with a large enough effect in the repeat runs, not every such curve was filed as active; also: nearly all actives have a fitted effect of over 40% in size; also: potency is read from the fitted curve at half-maximal effect)
Summary of the method: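 PGC/ERR cells (2,000/well) plated 6 h, then compound-treated for 17.5 h at 37 C. Viability measured by CellTiter-Fluor fluorescence after 30 min at 37 C, multiplexed with the pathway assay.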

[14] = qHTS assay to identify small molecule antagonists of the estrogen related receptor (ERR) signaling pathway - cell viability counter screen (AID 1224818); also: series mostly up to about 46 µM
Summary of the method: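 ERR cells, 2,000 per well, compound added after 6 h and incubated 17.5 h at 37 C. Viability read by CellTiter-Fluor fluorescence after a further 30 min at 37 C.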

[15] = qHTS assay to identify small molecule agonists of the estrogen related receptor (ERR) signaling pathway (AID 1224820)
Summary of the method: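 ERR reporter cells (NTP line) plated 2,000/well, incubated 6 h at 37 C/5% CO2, then pinned with compounds in DMSO and held 18 h at 37 C. One-Glo added; luminescence read after 30 min at room temperature.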

[16] = tested on: estrogen-related receptor alpha (ERRalpha) with PGC-1alpha coactivator, human; assay: qHTS assay to identify small molecule antagonists of the estrogen related receptor signaling pathway with the pleiotropic PPARgamma coactivator (PGC) (AID 1224821; calls by dose curve; also: nearly all actives have a fitted effect of over 50% in size; also: potency is read from the fitted curve at half-maximal effect)
Summary of the method: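 Cells engineered for PGC/ERR signalling (line from NTP) were plated 6 h at 37 C/5% CO2, then exposed to DMSO-dissolved compound for 18 h at 37 C. Luciferase activity was read by One-Glo luminescence after 30 min at room temperature.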

[17] = qHTS assay to identify small molecule antagonists of the estrogen related receptor signaling pathway with the pleiotropic PPARgamma coactivator (PGC) cell viability counter screen (AID 1224822; also: series mostly up to about 46 µM)
Summary of the method: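 PGC/ERR cells rested 6 h, then compound-treated 17.5 h at 37 C. CellTiter-Fluor added for 30 min at 37 C, viability measured by fluorescence intensity.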

[18] = qHTS assay to identify small molecule agonists of the estrogen related receptor signaling pathway with the pleiotropic PPARgamma coactivator (PGC) (AID 1224823)
Summary of the method: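 PGC/ERR reporter cells were seeded, rested 6 h at 37 C/5% CO2, then exposed to compounds in DMSO by pin transfer for 18 h at 37 C. Luciferase activity was read as luminescence after One-Glo reagent and 30 min at room temperature.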

Measured: Potency
% is scaled to controls: 0 for no effect and ±100 for the full control effect.

CCCN(CCC)C(=O)C(CCC(=O)OCCCN1CCN(CCOC(=O)Cc2c(C)n(C(=O)c3ccc(Cl)cc3)c3ccc(OC)cc23)CC1)NC(=O)c1ccccc1 (centres undefined)
active: [3] 23.7 µM | [5] 23.7 µM | [6] 26.6 µM | [8] 29.8 µM
inactive: [1] | [2] | [4] | [7] | [9]

CN1CCC(Nc2ncc3ncnc(Nc4ccc(F)c(Cl)c4)c3n2)CC1
active: [3] 26.6 µM
inactive: [1] | [4] | [10] | [8] | [11]

CC(C)(C)CC(C)(C)c1ccc(OCCOCC[N+](C)(C)Cc2ccccc2)cc1
active: [1] 61.1 µM | [12] 43.2 µM and 29.8 µM | [3] 48.5 µM and 13.3 µM | [13] 48.5 µM | [8] 27.3 µM and 6.68 µM | [11] 13.7 µM and 11.9 µM
inactive: [4] | [5] | [9]

CCCCCCCCCCCCCC[P+](CCCC)(CCCC)CCCC (tested in a mixture with another compound)
inactive: [4] | [10] | [11]
active: [1] 27.5 µM | [3] 24.5 µM | [5] 19.4 µM | [6] 19.4 µM | [13] 17.3 µM

CCOc1ccc2nc3cc(N)ccc3c(N)c2c1
inactive: [1] | [2] | [4] | [5] | [6] | [10] | [11]

Fc1ccc([C@@H]2CCNC[C@H]2COc2ccc3c(c2)OCO3)cc1
inactive: [1] | [2] | [4] | [5] | [6] | [7] | [13]

OCc1c[nH]c2ccccc12
active: [10] 30.6 µM | [8] 3.44 µM
not listed: [3] | [4] | [6] | [11] | [12]
inactive: all other assays above

CCN(CC)CCCC(C)Nc1c2ccc(Cl)cc2nc2ccc(OC)cc12 (centres undefined)
inactive: [1] | [14] | [15] | [18] | [4] | [5]
active: [16] 16.8 µM | [3] 5.96 µM

CCC(C)Nc1ccc(NC(C)CC)cc1 (centres undefined)
active: [1] 39.3 µM | [3] 19.7 µM | [4] 40.7 µM | [5] 19.7 µM | [6] 31.2 µM | [13] 15.7 µM | [8] 8.8 µM
inactive: [9]

Cc1c(C)c2c(c(C)c1O)CCC(C)(COc1ccc(CC3SC(=O)NC3=O)cc1)O2 (centres undefined)
inactive: [1] | [3] | [4] | [5] | [7] | [13]

CC[C@H](c1ccc(O)cc1)[C@@H](CC)c1ccc(O)cc1
inactive: [1] | [4] | [5] | [6] | [13]
active: [3] 27.3 µM | [7] 0.473 µM

Oc1cc2ccccc2c2ccccc12
active: [1] 27.3 µM | [12] 13.7 µM | [3] 8.63 µM | [4] 79.6 µM | [5] 17.2 µM | [13] 7.7 µM

O=C(NOCC1CC1)c1ccc(F)c(F)c1Nc1ccc(I)cc1Cl
active: [3] 18.8 µM | [8] 11.9 µM
inactive: [1] | [12] | [4] | [5] | [6] | [9]

NC(=NCCCCCCN=C(N)/N=C(\N)Nc1ccc(Cl)cc1)/N=C(\N)Nc1ccc(Cl)cc1
inactive: [1] | [4]
active: [3] 54.2 µM [middle of 4 runs] | [13] 54 µM [middle of 4 runs]

Cc1cccc(N(C)C(=S)Oc2ccc3c(c2)C2CCC3C2)c1 (centres undefined)
active: [10] 21.1 µM
inactive: [1] | [12] | [3] | [4] | [5] | [7] | [13] | [8] | [9]

CCc1cc(SCc2sc(-c3ccc(C(F)(F)F)cc3)nc2CN2CCN(c3ccc(OC)cc3)CC2)ccc1OCC(=O)O
inactive: [1] | [4] | [5] | [6] | [7] | [10] | [9]
active: [12] 61.1 µM | [3] 34.4 µM | [13] 34.4 µM | [8] 19.3 µM

C=C(C)C(=O)OCC(O)COc1ccc(C(C)(C)c2ccc(OCC(O)COC(=O)C(=C)C)cc2)cc1 (centres undefined)
active: [3] 48.6 µM | [6] 61.1 µM | [13] 30.6 µM | [8] 43.3 µM
inactive: [1] | [12] | [4] | [10] | [9] | [11]

CCCCCCCCS(=O)C(C)Cc1ccc2c(c1)OCO2 (centres undefined)
inactive: [1] | [4] | [5] | [6] | [7] | [13] | [11]

Cc1onc(-c2c(Cl)cccc2Cl)c1C(=O)N[C@@H]1C(=O)N2[C@@H]1SC(C)(C)[C@@H]2C(=O)O
inactive: [1] | [2] | [3] | [5] | [6] | [7] | [13] | [8] | [9] | [11]
